# Source: PubChem BioAssay (NCI)
# Compounds without any hit were thinned out: in the full panel of roughly 79,000, 15% have a hit. Values without a mark were called inactive. Calls of active or inactive are those of the source. Rule as the data show it: active = growth inhibition above about 70%; inactive = the rest.
# Test: NCI Yeast Anticancer Drug Screen. Data for the wt2 strain (AID 169);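 also: 0% = growth of vehicle-treated yeast cultures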
# Conditions: S. cerevisiae wt2 strain growth inhibition, hits give high values
# Experimental: Growth inhibition of yeast strains with defined genetic alterations is measured as a screen for potential anti-cancer activity. Selected strains with alterations in DNA damage repair or cell cycle control were exposed to compounds and growth inhibition was measured relative to vehicle treated controls. The strain used in this assay is wt2
SMILES,growth inhibition (at 1.2 µM) [%],growth inhibition (at 3.7 µM) [%],growth inhibition (at 11.0 µM),growth inhibition (at 33.0 µM),growth inhibition (at 100.0 µM)
COc1ccc(N2C(=O)CC(Cl)C2=O)cc1 (stereo not given),-4,-1,37%,99% (active),100% (active)
CC(=O)Oc1ccc(C(=O)c2ccccc2)c(O)c1,-3,7,7%,21%,94% (active)
COC(=O)c1cccc(C)c1C(=O)c1c(C)cc(C)cc1C,-3,-3,-4%,9%,50%
C=C(C)[C@@H]1CCc2c(O)c(O)c(=O)cc(C)c2C1,-69,-31,-27%,91% (active),97% (active)
CCCCCCCCCCCc1nc(N)n[nH]1,5,6,24%,92% (active),97% (active)
C=C(CCCO)[C@@H]1CC[C@@](C)(O)[C@H]1C,-30,-27,-33%,-30%,-23%
COC(=O)c1n[nH]c(C)c1N=NN(C)CCC#N,0,11,99% (active),99% (active),99% (active)
COc1cc(/C=C/c2sc3ccccc3[n+]2C)ccc1N(C)C,0,-1,-2%,62%,97% (active)
